# Inconclusive results are not listed. Activity calls are given as the source filed them. The calls were made as follows: active = hit-call score of the fitted dose curve at least 0.9, where 1 is the maximum; inconclusive = response in the unintended direction; inactive = score below 0.9.
# Key:
# [1] = target: Estrogen receptor (Homo sapiens) (UniProt P03372); assay: OT_ER_ERaERa_1440: Odyssey Thera (OT) 24-hour HEK293T Protein-Complementation Assay for Estrogen Receptor-alpha/-alpha Homodimer (AID 2283349);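 also: hits raise fluorescence above DMSO for agonists and antagonists alike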
# Chain of Estrogen receptor (Homo sapiens) (P03372 whole entry, looked up, the tested form may be a part): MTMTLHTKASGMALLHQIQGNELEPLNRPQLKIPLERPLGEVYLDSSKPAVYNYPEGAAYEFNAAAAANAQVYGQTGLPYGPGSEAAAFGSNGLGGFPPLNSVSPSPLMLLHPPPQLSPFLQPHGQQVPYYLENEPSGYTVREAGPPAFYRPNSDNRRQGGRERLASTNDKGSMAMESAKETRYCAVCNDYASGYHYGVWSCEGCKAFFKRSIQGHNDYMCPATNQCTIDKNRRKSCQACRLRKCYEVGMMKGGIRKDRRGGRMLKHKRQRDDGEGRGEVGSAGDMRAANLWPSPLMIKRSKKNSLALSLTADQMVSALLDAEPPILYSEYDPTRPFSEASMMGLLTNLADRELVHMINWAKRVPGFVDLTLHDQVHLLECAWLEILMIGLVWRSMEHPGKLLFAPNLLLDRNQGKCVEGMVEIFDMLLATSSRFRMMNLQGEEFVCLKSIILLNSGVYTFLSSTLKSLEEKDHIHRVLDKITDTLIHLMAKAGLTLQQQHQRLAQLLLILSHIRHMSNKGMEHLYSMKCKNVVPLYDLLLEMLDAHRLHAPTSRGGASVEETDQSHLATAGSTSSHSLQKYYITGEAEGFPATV
# Summary of the method: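 HEK293T cells stably expressing the human ER alpha ligand-binding domain (aa 310-547) as a homodimer PCA were dosed for 24 hours. Fluorescence intensity was read by laser scanning cytometry, and gain of signal was fitted relative to DMSO vehicle.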
# [2] = target: Estrogen receptor (Homo sapiens) + Estrogen receptor beta (Homo sapiens) (UniProt P03372+Q92731); assay: OT_ER_ERaERb_0480: Odyssey Thera (OT) 8-hour HEK293T Protein-Complementation Assay for Estrogen Receptor-alpha/-beta Heterodimer (AID 2283352)
# Chain of Estrogen receptor (Homo sapiens) + Estrogen receptor beta (Homo sapiens) (P03372 whole entry, looked up, the tested form may be a part): as above
# Chain of Estrogen receptor (Homo sapiens) + Estrogen receptor beta (Homo sapiens) (Q92731 whole entry, looked up, the tested form may be a part): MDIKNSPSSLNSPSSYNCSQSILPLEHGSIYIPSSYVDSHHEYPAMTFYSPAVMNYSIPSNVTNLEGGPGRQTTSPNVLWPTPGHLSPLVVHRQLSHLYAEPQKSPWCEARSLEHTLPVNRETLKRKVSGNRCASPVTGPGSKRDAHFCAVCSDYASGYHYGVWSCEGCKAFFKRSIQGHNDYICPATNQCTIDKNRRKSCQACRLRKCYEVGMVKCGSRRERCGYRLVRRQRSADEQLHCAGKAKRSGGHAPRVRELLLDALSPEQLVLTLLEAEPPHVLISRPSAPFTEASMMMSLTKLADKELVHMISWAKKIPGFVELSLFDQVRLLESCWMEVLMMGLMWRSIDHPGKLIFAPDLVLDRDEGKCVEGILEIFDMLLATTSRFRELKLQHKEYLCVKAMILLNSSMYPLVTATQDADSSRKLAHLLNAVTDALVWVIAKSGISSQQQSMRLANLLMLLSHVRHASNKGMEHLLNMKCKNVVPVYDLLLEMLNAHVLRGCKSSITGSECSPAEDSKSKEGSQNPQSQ
# Summary of the method: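 Human HEK293T cells were treated for 8 hours and receptor heterodimerisation was detected through reconstitution of a fluorescent reporter split between ER-alpha and ER-beta ligand-binding domains. Activity was analysed as gain of signal against DMSO.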
# [3] = target: Estrogen receptor (Homo sapiens) (UniProt P03372); assay: OT_ER_ERaERa_0480: Odyssey Thera (OT) 8-hour HEK293T Protein-Complementation Assay for Estrogen Receptor-alpha/-alpha Homodimer (AID 2283351);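 also: rise in fluorescence from reassembled reporter fragments on ERα LBD homodimer in nucleus or whole cell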
# Summary of the method: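 HEK293T, stable ERα LBD (aa 310-547) PCA homodimer; 8 h compound exposure; fluorescence intensity, laser scanning cytometer; positive fitting direction, DMSO baseline.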
SMILES,outcome [1],outcome [2],AC50 [3],AC50 [2],outcome [3]
O=S(=O)(O)c1cc(S(=O)(=O)O)c2c(N=Nc3ccccc3)c(O)ccc2c1,inactive,inactive,,,
O=C(OCc1ccccc1)c1ccccc1O,inactive,,63 µM (active),46 µM (active),
OCC=Cc1ccccc1,inactive,inactive,,,
CC(=O)Nc1cc(S(=O)(=O)O)cc2cc(S(=O)(=O)O)c(N=Nc3ccccc3)c(O)c12,inactive,inactive,,,inactive

# From PubChem BioAssay (EPA / NIEHS)
